About 8,800 targets were measured; listed, in parts, are those with a hit and a random draw of the rest. About 0.5% of all pairs of compound and target were hits. A number with no mark means an inactive call.
What was measured:
Test in all cases: log2 fold change, soluble protein after heating vs DMSO (PISA); higher = thermal stabilisation; K562 lysate, 10 uM; active = over 0.2 and 3.5 SD of the protein, either way, in both replicates (recomputed)
[1] = compound: C1=CC=C(C=C1)[C@H](COC2=CC3=C(C=C2)NC(=O)N3)NC(=O)C4=CC=CN(C4=O)CC5=CC(=C(C=C5)F)F
How it was run: (§1)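 Values give the log-two fold change in thermal stability against solvent controls, from duplicates. Crude K562 extract at 1 mg/mL protein, made by dounce homogenisation in PBS pH 7.4 with 1 mM MgCl2, was treated with 10 μM compound for 30 min. After 3 min heating across 48°C-58°C, aliquots were pooled, adjusted to 0.5% NP-40 at 4°C and centrifuged at 21,000xg for 90 min. The supernatant was measured by TMTpro 16plex LC-MS/MS with channel sums equalised.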

[2] = compound: CC1=C(SC2=C1C(=N[C@H](C3=NN=C(N32)C)CC(=O)N)C4=CC=C(C=C4)Cl)C
How it was run: as §1

[3] = compound: CC1=C2C(=CC=C1)N=C(N(C2=O)C3=CC=CC=C3C)CN4C=NC5=C(N=CN=C54)N
How it was run: as §1

[4] = compound: Cc1sc2c(c1C)C(c1ccc(Cl)cc1)=N[C@@H](CC(=O)OC(C)(C)C)c1nnc(C)n1-2
How it was run: as §1

[5] = compound: c1ccc([C@@H]2C[C@H]2NC2CCNCC2)cc1
How it was run: as §1

Sequence of UniProt Q86X10 (Q86X10 whole entry, looked up): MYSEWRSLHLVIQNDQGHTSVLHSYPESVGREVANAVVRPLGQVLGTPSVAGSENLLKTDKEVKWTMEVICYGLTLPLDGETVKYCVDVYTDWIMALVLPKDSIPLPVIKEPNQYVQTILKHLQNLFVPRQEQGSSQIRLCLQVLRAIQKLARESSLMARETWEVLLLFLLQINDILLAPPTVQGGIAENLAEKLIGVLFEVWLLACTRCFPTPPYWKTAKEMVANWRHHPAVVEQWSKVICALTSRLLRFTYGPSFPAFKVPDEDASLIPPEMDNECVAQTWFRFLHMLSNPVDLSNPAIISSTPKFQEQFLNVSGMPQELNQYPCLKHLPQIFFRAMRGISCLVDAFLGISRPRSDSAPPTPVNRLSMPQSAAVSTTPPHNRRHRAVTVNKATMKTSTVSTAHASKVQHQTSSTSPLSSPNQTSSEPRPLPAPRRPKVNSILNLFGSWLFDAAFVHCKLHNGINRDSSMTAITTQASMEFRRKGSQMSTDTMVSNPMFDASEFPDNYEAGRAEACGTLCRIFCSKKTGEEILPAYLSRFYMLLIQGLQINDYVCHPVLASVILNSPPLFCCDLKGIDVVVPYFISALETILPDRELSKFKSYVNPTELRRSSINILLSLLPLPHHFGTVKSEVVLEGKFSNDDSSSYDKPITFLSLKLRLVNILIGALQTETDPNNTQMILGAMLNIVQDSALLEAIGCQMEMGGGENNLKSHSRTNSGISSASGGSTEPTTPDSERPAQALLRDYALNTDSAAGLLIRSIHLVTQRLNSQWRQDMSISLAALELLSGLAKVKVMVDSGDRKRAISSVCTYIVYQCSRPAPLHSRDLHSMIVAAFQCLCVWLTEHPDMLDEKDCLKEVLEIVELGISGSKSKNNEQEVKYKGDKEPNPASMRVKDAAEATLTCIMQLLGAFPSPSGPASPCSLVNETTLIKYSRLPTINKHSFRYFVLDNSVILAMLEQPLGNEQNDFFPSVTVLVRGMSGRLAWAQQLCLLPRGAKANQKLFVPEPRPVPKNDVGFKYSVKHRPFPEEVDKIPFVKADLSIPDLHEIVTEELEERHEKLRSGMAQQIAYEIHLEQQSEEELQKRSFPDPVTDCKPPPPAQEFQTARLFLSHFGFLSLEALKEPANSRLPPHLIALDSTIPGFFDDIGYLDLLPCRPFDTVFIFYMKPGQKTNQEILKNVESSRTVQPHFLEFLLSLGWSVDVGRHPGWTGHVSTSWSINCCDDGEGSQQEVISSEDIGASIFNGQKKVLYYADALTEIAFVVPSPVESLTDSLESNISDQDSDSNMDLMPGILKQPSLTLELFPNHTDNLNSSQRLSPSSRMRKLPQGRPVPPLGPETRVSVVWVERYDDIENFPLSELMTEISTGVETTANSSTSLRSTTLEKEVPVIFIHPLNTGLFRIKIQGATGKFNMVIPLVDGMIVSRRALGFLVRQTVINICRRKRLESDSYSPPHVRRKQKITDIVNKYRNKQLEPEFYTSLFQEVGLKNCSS
Sequence of UniProt Q8WXA3 (Q8WXA3 whole entry, looked up): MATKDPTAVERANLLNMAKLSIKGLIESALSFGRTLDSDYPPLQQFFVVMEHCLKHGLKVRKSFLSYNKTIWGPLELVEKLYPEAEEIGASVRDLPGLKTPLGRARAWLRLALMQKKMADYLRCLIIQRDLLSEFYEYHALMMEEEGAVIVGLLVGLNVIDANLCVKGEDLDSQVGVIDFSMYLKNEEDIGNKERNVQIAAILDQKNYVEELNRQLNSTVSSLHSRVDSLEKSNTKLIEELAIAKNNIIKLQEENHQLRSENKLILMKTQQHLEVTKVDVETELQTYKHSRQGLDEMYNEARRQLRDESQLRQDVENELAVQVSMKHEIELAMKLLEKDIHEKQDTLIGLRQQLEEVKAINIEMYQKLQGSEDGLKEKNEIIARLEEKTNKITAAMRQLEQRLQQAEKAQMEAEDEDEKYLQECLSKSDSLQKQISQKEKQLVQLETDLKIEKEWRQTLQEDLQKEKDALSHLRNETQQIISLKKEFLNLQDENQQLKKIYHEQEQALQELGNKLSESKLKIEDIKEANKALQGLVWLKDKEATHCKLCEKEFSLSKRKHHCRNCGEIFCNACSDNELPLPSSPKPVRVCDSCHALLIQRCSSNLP
Sequence of UniProt Q9Y225 (Q9Y225 whole entry, looked up): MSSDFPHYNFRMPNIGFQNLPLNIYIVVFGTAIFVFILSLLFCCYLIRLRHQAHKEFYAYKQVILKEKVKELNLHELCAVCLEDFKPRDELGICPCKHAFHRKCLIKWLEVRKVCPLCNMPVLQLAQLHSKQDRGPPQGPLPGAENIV
Sequence of UniProt Q9BXT8 (Q9BXT8 whole entry, looked up): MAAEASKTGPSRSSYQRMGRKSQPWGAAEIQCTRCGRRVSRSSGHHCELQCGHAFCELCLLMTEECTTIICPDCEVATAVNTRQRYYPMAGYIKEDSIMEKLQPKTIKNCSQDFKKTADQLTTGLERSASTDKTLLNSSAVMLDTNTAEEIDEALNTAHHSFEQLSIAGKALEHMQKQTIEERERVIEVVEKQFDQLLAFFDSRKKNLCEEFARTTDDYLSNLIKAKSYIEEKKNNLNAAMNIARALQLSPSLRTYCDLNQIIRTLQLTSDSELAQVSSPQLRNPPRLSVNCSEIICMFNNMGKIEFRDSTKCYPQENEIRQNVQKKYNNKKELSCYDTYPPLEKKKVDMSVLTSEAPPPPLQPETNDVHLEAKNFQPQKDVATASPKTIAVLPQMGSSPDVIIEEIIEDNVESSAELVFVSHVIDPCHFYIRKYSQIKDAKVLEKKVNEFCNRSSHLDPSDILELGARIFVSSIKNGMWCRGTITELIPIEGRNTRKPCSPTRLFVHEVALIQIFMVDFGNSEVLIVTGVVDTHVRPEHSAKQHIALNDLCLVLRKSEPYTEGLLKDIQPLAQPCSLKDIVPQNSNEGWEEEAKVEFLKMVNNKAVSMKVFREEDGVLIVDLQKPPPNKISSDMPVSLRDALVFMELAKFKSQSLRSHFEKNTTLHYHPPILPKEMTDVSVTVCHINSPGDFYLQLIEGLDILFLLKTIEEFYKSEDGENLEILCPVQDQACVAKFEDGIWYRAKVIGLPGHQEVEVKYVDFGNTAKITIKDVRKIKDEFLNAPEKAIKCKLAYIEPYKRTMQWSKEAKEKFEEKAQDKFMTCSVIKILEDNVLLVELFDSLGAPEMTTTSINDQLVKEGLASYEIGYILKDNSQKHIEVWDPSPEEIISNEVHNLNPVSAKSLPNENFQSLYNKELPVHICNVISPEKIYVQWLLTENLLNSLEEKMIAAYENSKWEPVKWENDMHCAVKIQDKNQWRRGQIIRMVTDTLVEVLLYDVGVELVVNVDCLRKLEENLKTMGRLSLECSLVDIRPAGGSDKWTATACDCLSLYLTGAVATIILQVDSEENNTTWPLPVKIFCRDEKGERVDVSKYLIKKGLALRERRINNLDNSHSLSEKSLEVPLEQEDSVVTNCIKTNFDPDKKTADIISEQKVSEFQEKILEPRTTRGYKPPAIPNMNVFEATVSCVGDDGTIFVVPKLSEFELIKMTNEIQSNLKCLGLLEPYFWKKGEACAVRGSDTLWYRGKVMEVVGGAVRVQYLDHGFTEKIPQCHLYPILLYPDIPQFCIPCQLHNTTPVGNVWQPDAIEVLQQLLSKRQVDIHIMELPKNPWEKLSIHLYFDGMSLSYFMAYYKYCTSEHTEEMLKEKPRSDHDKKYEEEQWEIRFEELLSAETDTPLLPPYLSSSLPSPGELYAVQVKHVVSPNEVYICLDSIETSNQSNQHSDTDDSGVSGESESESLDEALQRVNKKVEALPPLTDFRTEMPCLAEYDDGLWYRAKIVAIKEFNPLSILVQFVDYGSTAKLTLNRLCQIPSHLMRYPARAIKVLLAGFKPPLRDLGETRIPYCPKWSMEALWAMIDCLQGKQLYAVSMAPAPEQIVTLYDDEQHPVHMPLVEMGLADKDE
Sequence of UniProt Q7L0Q8 (Q7L0Q8 whole entry, looked up): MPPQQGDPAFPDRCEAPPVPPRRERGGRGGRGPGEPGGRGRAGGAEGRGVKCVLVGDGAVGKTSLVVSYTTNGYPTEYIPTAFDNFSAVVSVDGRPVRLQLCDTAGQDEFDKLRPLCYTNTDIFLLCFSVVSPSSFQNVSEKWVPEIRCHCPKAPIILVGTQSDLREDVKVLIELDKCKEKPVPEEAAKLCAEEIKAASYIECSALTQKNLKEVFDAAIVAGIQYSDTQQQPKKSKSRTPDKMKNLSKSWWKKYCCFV
Sequence of UniProt P40938 (P40938 whole entry, looked up): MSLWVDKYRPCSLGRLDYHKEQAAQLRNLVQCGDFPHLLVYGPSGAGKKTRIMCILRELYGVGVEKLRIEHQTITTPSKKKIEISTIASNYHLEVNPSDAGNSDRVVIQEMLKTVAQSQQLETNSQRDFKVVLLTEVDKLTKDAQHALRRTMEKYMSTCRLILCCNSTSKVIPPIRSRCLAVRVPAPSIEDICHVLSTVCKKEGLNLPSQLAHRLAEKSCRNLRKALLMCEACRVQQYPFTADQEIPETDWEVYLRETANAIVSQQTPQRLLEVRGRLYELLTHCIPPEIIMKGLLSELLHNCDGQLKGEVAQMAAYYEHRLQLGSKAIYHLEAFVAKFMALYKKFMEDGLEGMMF
Sequence of UniProt Q8TC12 (Q8TC12 whole entry, looked up): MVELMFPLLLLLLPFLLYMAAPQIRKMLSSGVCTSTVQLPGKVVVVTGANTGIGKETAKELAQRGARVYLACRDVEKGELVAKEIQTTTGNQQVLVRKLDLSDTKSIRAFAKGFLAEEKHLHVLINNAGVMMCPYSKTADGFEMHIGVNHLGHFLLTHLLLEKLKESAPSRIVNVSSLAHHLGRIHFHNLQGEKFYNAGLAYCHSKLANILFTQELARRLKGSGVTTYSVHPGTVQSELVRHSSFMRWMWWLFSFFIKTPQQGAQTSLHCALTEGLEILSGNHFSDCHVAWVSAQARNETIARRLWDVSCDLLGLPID

Target	log2 fold change [1]	log2 fold change [2]	log2 fold change [3]	log2 fold change [4]	log2 fold change [5]
RFC3 (UniProt P40938)	-0.032	0.003	0.026	0.055	0.024
S100A6 (UniProt P06703)	–	–	-0.084	-0.1	0.104
QSER1, A0A3B3IRW6	–	–	0.047	-0.027	–
SEC16A isoform 3 (UniProt O15027)	–	–	–	-0.006	–
RHOU (UniProt Q7L0Q8)	–	–	0.065	-0.1	-0.015
RNPC3 (UniProt Q96LT9)	–	–	–	-0.029	-0.034
RALGAPB isoform 3 (UniProt Q86X10)	0.107	0.05	–	0.189	0.153
RAD54L (UniProt Q92698)	-0.013	-0.031	–	-0.299	-1.06 (active)
RUFY2 isoform 1 (UniProt Q8WXA3)	-0.28	-0.106	-0.087	–	-0.111
RDH11 (UniProt Q8TC12)	–	–	0.064	0.069	-0.085
RNF17 (UniProt Q9BXT8)	-0.241	1 (active)	–	0.129	0.451
RNF24 isoform 2 (UniProt Q9Y225)	-0.219	0.037	–	–	-0.115

From the supplement of paper PMC10849652
